Shown are actives, neighbours in structure and some others; about 17% of the full set was active somewhere.
ClpP mod: qHTS Assay for Activators of ClpP; ATP-dependent Clp protease proteolytic subunit (Bacillus subtilis (strain 168)), P80244; purified B. subtilis ClpP, FRET peptide cleavage, 20 min; Potency, µM (highest dose often 57.5 µM); actives 1.9% (n = 340,000); active = well fitted falling curve with a large enough effect; inconclusive = small, poorly fitted or top-dose-only effect; inactive = no such curve, though single readings can be large or run the other way; also: the source files actives as falling curves though it sought activators and does not explain the sign; nearly all actives have a fitted effect of over 65% in size
Target sequence (P80244 whole entry, looked up): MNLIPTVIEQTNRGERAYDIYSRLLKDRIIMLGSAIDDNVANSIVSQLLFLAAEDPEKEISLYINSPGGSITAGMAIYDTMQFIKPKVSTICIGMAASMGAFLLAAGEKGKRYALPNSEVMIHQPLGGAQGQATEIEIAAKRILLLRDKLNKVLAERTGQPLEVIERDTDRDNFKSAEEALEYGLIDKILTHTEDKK
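FRET quenching reversal measured ClpP activation: 10 microg/mL B. subtilis ClpP at pH 8 with the FRET-FV decapeptide, read at 430 nm after 320 nm excitation. The 20-min minus 0-min signal was scaled between DMSO/no-enzyme wells and ADEP (5.8 microM final).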
TDP1 cell noCPT: qHTS for Inhibitors of human tyrosyl-DNA phosphodiesterase 1 (TDP1): qHTS in cells in absence of CPT; actives 15% (n = 420,000); Potency, µM (series often up to 46.2 µM), actives largely listed as inhibitors; DT40 Tdp1-/- hTDP1 cells, no CPT, ATP luminescence, 48 h; also: nearly all actives have a fitted effect of over 55% in size
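Chicken DT40 Tdp1-/- cells stably complemented with human TDP1 were seeded at 400 cells/well with DMSO in place of 20 nM camptothecin. After compound pinning, cells grew at least 48 hr at 37 °C; viability read by CellTiter-Glo luminescence.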
TDP1 block: TDP1 (human) enzyme inhibition; actives 0.28% (n = 350,000); recombinant TDP1, AlphaScreen DNA substrate cleavage; Potency, µM (doses to about 130 µM), actives largely listed as inhibitors; Q9NUW8; AID 485290; also: nearly all actives have a fitted effect of over 40% in size
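Enzyme-compound mixtures sat 15 min at room temperature, followed by a 5 min reaction with 15 nM final substrate and 10 min with AlphaScreen beads. Recombinant human Tdp1 was used at 1 nM final.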
TDP1 cell CPT: growth inhibition of DT40 Tdp1-/-;hTDP1 cells with camptothecin (screen for TDP1 inhibitors); AID 686979; Potency, µM (top dose mostly 46.2 µM), hits mostly inhibitors; chicken DT40 Tdp1-/-;hTDP1 cells + 20 nM CPT, ATP luminescence, 48 h; actives 12% (n = 420,000); also: nearly all actives have a fitted effect of over 55% in size
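Chicken DT40 Tdp1-/- cells stably complemented with human TDP1 were seeded at 400 cells/well in medium containing 20 nM camptothecin, exposed to pin-transferred compounds, and grown at 37 °C for at least 48 hr. Viability was read as ATP luminescence.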
A number is an active result; . = inactive; ? = inconclusive; / = not tested or not shown; [ ] = dose if it differs, or a comment. Unless noted, calls follow the shape of the dose curve; as a rule, active = well fitted curve in the direction sought with a large enough effect; inconclusive = small, poorly fitted or top-dose-only effect, or another doubt; inactive = no such curve, though single readings can be large; an effect the other way counts as inactive or inconclusive.

SMILES	ClpP mod	TDP1 cell noCPT	TDP1 block	TDP1 cell CPT
CCOCCn1c(-c2ccc(OC)cc2)nc2ccccc21	.	?	.	?
COc1cc(C(=O)Nc2cc(C)nn2-c2ccccc2)cc(OC)c1OC	/	?	.[0.0935 µM]	.
O=C(OCc1cc(=O)n2ccsc2n1)c1ccc(OC(F)F)cc1	.	.	.	.
CCCCCCCCN1C(=O)[C@H](CC(=O)NCc2cccc(C(F)(F)F)c2)C[C@@]2(C(=O)OCC)CCCC=C12	.	?	/	?
C/C(=N\NC(=O)C1COc2ccccc2O1)c1ccccn1 (centres undefined)	.	2.9µM	.	5.8µM
COc1ccc(C(=O)OCC(=O)c2ccc3c(c2)NC(=O)CO3)cc1S(=O)(=O)N1CCOCC1	/	.	.	.
O=C(CCCCN1CCCCC1)c1ccccc1	/	.	/	.
Cc1cccc(CN2CCN(C(C)C(=O)NC(C)c3ccccc3)CC2)c1 (centres undefined)	/	.	/	?
COc1ccc(OC)c(S(=O)(=O)N2c3cc(F)ccc3CCC2C)c1 (centres undefined)	.	?	.	7.31µM
COc1ccc(-c2cc(C(=O)N(C)CC(=O)Nc3ccccc3Br)c3ccccc3n2)cc1OC	/	18µM	.	16µM
Cc1c(N2C(=O)CSC2c2ccco2)c(=O)n(-c2ccccc2)n1C (centres undefined)	.	.	/	.
CCc1ccc(-n2c3nc(=O)[nH]c(=O)c-3cc3c(C)nn(-c4ccccc4)c32)cc1	?	.	.	.
COc1ccc(NC(=O)NC(C)(C(F)(F)F)C(F)(F)F)cc1	.	16.4µM	.	?
COc1ccc(-c2nc(CN3CCC(C(=O)NCCc4ccccc4)CC3)c(C)o2)cc1OC	.	?	.	.
CC1(C)CC(=O)C=C(c2ccccc2-c2ccc(S(C)(=O)=O)cc2)C1=O	.	?	/	.
CCN(CC)CCOC(=O)c1ccc(N)cc1	.	.	.	.
CCCOc1ccc(N)cc1N	.	4.1µM	.	5.2µM
O=C(/C=C/c1cccs1)NC(=S)NNC(=O)c1ccccc1O	/	4.6µM	.	5.2µM
COc1ccc2c(-c3ccccc3)cc(N3CCOCC3)nc2c1	32µM	?	/	.
Cc1ccc(-c2nc3ccccc3s2)cc1NC(=S)NC(=O)c1cccc2ccccc12	.	?	.	?
O=C(NNC(=O)c1ccccc1OCc1ccccc1)c1ccccc1O	.	3.7µM	.	5.8µM
CC(C)OC(=O)c1c(NC(=O)c2cccc(C(F)(F)F)c2)sc2c1CCCC2	.	.	.[12.3 µM]	.
O=S(=O)(NCCc1ccc(Cl)cc1)c1cccc2cccnc12	.	.	/	.
O=C(Nc1ccc(F)cc1)C(CCc1ccccc1)N1CCN(c2ccncc2)CC1 (centres undefined)	.	23.1µM	/	16.4µM
O=C(CNC(=O)C1CCCC1)OC(C(=O)Nc1cc(C(F)(F)F)ccc1Cl)c1ccccc1 (centres undefined)	/	/	.	/
SMILES	ClpP mod	TDP1 cell noCPT	TDP1 block	TDP1 cell CPT
COc1ccccc1N/C(=N/S(=O)(=O)c1ccc(Cl)cc1)c1ccccc1	.	?	.	.
O=C(NCCS(=O)(=O)N1CCN(c2ccccc2)CC1)C12CC3CC(CC(C3)C1)C2	.	20.6µM	/	25.9µM
O=C(COc1ccc(Cl)cc1)Nc1ccc(C(=O)OCc2cc(=O)n3ccsc3n2)cc1	.	?	.	15µM
CCOC(=O)C1=CN(Cc2ccco2)S(=O)(=O)N(C)C1c1ccc2ccccc2c1 (centres undefined)	.	?	.	21µM
NC(=O)C1CCN(C(=O)Nc2csc3ccccc23)CC1	.	.	.	.
O=S(=O)(O)c1c(NS(=O)(=O)c2ccccc2)ccc2ccccc12	/	/	.	/
N#Cc1ccccc1OCC(=O)Nc1cccc(S(=O)(=O)N2CCCCCC2)c1	.	21µM	.	?
CCOC(=O)C1=CCN(S(=O)(=O)c2ccc(F)cc2)C1c1ccc(F)cc1 (centres undefined)	.	14.6µM	/	?
O=C(CN1CCN(c2ccc(O)cc2)CC1)Nc1ccccc1C(=O)NCCc1ccccc1	.	26µM	.	?
NS(=O)(=O)c1ccc(NC(=S)NC(=O)c2cccs2)cc1	.	.	.	.
Cc1cc(S(=O)(=O)NCc2ccc(N3CCN(C)CC3)cc2)c(C)s1	/	21µM	.	?
COc1cc(-c2noc(CSc3nc(-c4ccc(F)cc4)cc(=O)[nH]3)n2)cc(OC)c1OC	.	.	.	.
CCOC(=O)C(=CNNc1cccc(Cl)c1)C(=O)OCC	.	20.6µM	.	11.6µM
Cc1cc(NCc2ccccn2)n2nc(C)c(-c3ccccc3)c2n1	/	0.046µM	.	0.052µM
CC(=O)c1cccc(NC(=O)COC(=O)c2ccccc2OCc2cccc(Br)c2)c1	.	.	/	.
CC(=O)c1cccc(NC(=O)CN2CCc3cc4c(cc3C2)OCCCO4)c1	.	?	/	?
CC(C)c1ccc(-c2noc(SCC(=O)N(C)c3ccc(F)cc3)n2)cc1	.	23µM	.	26µM
CCOC(=O)[C@]12CCC=C1N(Cc1ccco1)C(=O)[C@H](CC(=O)NCc1ccccc1)C2	.	.	/	.
CC1(C(=O)Nc2cnc3ccccc3c2)CCN1Cc1cc2ccccc2o1 (centres undefined)	.	15µM	/	13µM
Cc1ccccc1NC(=O)CCc1c(C)nc2c(c1C)c(=O)n(C)c(=O)n2C	.	?	.	.
Cc1cc(Nc2ccccc2C(=O)O)n2ncnc2n1	.	.	/	.
CCN(CC)S(=O)(=O)c1ccc(S(=O)(=O)N2CCC(N3CCCCC3)CC2)cc1	/	.	.	.
COC(=O)C1OC(=O)C2OC23[C@]2(C)C(O)CC4C(C)(C)C(OC(C)=O)CC(OC(C)=O)[C@@]4(C)C2CC[C@@]13C (some centres undefined)	/	.	.	.
CC(=O)N1CCC(C(=O)N2c3ccccc3N=C(c3ccc4c(c3)OCO4)C2C(=O)Nc2c(C)cccc2C)CC1 (centres undefined)	.	?	/	?
COc1ccc(-c2cc(NC(C)=O)c3ncc(-c4cccc(C(C)=O)c4)n3c2)cc1OC	.	21µM	/	21µM
CC(C)CCn1c(=O)c(C(=O)N/N=C/c2cccc(F)c2)c(O)c2ccccc21	.	0.65µM	.	1.3µM
COc1cccc(/C=N/Nc2cc(-n3nc(C)cc3-c3ccccc3)ncn2)c1O	.	0.651µM	.	0.82µM
O=c1[nH][nH]c(=S)n1-c1ccccc1C(F)(F)F	/	/	.	/
NC(=S)N=Nc1c(O)n(Cc2ccc(F)cc2)c2ccccc12	.	?	.	16.4µM
Cc1cc(C)c(C)c(OC(=O)c2sc(Cl)nc2C)c1	.	8.2µM	.	7.3µM

High-throughput results from PubChem.
